Most compounds without a hit are left out; they make up all but 3.5% or so of the library.
GPR151 activ: activators of human GPR151, primary screen, cell-based, PathHunter beta-arrestin, luminescence | hit rate 1% among 650,000 | activation, % at 11.2 µM | G-protein coupled receptor 151 (Homo sapiens), Q8TDV0 | PathHunter beta-arrestin GPR151 cells | AID 1508602, 2020; in the data active = activation above about 4.9%
FBW7 act: FBW7 E3 ligase activators, primary screen, biochemical, AlphaScreen, human; F-box/WD repeat-containing protein 7 (Homo sapiens), Q969H0; AlphaScreen FBW7–phospho-cyclin E peptide binding, activator screen; normalized activity (activation), % at 26.1 µM; hit rate 0.13% among 650,000; in the data active = normalized activity above about 1.9%;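 note: purified mutant Fbw7 with reduced substrate affinity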
MITF primary: MITF inhibitors, primary screen, biochemical, AlphaScreen, human; Microphthalmia-associated transcription factor (Homo sapiens), O75030; AlphaScreen MITF homodimerization, bead proximity signal; inhibition, % at 2.6 µM; hit rate 0.91% among 650,000; AID 1259374, 2018; in the data active = inhibition above about 50%
TEAD-YAP block: TEAD-YAP interaction inhibition, primary screen, TEAD-YAP interaction inhibitor project, luminescence, HEK-TIYL cells; TEAD-Gal4/YAP UAS-luciferase luminescence; inhibition, % at 9.12 µM; hit rate 1.4% among 640,000; AID 1259422, 2018; in the data active = inhibition above about 32%
GPR151 confirm: GPR151 activators, triplicate retest, confirmation, cell-based, PathHunter beta-arrestin, luminescence. GPR151 PathHunter beta-arrestin cells, 90 min; % of EA-reagent control over plate median. 6,700 tested, under 10 active. shares compounds with GPR151 activ. activation, % at 11.2 µM. AID 1508609, 2020;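 active = mean percent activation across replicates above the confirmation screen cutoff of 4.91%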
GPR119 counter: GPR119 activators in beta-arrestin cells, counter-screen for GPR151 activator project, cell-based, PathHunter beta-arrestin, luminescence, triplicate; hit rate 0.3% among 6,700; activation, % at 11.2 µM; 90 min; 0 = compound-well median, 100 = enzyme-acceptor control; shares compounds with GPR151 activ;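 active = mean percent activation in the counterscreen above 29.09%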;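 note: counterscreen on off-target GPR119 to flag nonselective hits from the GPR151 activator screen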
Target sequence (Q8TDV5 whole entry, looked up): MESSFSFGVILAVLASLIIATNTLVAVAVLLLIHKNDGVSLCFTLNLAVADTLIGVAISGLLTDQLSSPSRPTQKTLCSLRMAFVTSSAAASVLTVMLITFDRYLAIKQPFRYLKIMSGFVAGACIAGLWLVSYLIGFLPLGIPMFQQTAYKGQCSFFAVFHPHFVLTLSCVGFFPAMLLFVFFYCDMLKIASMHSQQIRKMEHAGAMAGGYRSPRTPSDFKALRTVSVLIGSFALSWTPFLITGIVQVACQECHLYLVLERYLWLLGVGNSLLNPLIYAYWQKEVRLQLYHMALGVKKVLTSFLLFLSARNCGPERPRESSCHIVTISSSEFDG
A number is an active result; . = inactive; / = no result given; ! = a repeat was not active.

SMILES	GPR151 activ	FBW7 act	MITF primary	TEAD-YAP block	GPR151 confirm	GPR119 counter
Brc1cccc(C2C=C(c3cccnc3)Nc3ncnn32)c1 (stereo not given)	.	.	.	.	/	/
Cc1nn(Cc2ccccc2Cl)c(Cl)c1C=O	.	.	.	.	/	/
Cc1c(NP(=O)(OCC(F)(F)F)OCC(F)(F)F)c(=O)n(-c2ccccc2)n1C	.	.	.	.	/	/
Cc1[nH]c2ccc(OC(F)(F)F)cc2c1CCN	.	.	.	.	/	/
N#Cc1c(-c2ccc(Oc3nc(Nc4cccc(Cl)c4)nc(N4CCOCC4)n3)cc2)c(C#N)c2nc3ccccc3n2c1N	.	.	.	.	/	/
CCOc1cccc(CN2CCN(Cc3ccccc3)CC2)c1O	.	.	.	.	/	/
O=C(c1ccoc1)N1CCC2(CC1)OCc1ccccc1O2	.	.	.	.	/	/
Cc1nn(Cc2ccccc2)c(Cl)c1C(=O)NC1CCCCCC1	7.4	/	/	/	.	.
CCN1CCN(Cc2ccc([N+](=O)[O-])cc2)CC1	10	.	.	.	.	.
COc1cc(N2CCOCC2)ccc1C=C1C(=O)NC(=O)NC1=O	8.0	.	.	.	.	.
O=c1c2ccccc2nc(/C=C/c2ccccc2)n1-c1ccccc1I	.	.	.	.	/	/
CC(=O)OCC(=O)[C@H]1CC[C@H]2[C@@H]3CC[C@H]4C[C@H](O)CC[C@]4(C)[C@H]3C(=O)C[C@]12C	6.2	.	.	/	.	.
Cc1[nH]c2c(Cl)c(Cl)ccc2c1CCN	.	.	.	.	/	/
O=C(Nc1nc2ccccc2s1)c1c(O)c2c(n(Cc3ccccc3)c1=O)CCCC2	.	.	.	.	/	/
COC(=O)COc1ccc(C=C2C(=O)NC(=O)NC2=O)cc1	5.2	.	.	.	.	.
O=c1c2cc(Cl)cc(Cl)c2nc(CN2CCOCC2)n1-c1ccccc1F	17	.	.	.	.	.
O=C1NC(=O)C(=Cc2cccc(OC(F)(F)C(F)F)c2)C(=O)N1	.	.	.	.	/	/
Cn1cccc1/C=C1/C(=O)NC(=S)N(c2ccc(Cl)cc2)C1=O	.	.	.	.	/	/
O=P1(N2CCOCC2)C=C(c2ccccc2)c2cc(Cl)ccc2O1 (stereo not given)	.	.	.	.	/	/
CSc1ccc(CN2CCN(C(=O)COc3ccc(Cl)cc3)CC2)cc1	.	.	.	.	/	/
CCC(COC(=O)NC)NC(=O)Oc1ccccc1 (stereo not given)	5.8	.	.	.	.	.
CC[n+]1c(/C=C/C=C2\N(C)c3ccccc3C2(C)C)n(-c2ccccc2)c2cc(Cl)ccc21	8.3	.	.	90	.	.
COc1ccc(F)cc1C(=O)C1CCCN(CCO)C1 (stereo not given)	8.3	.	.	.	.	.
CCOc1ccc(CN2CCN(c3ccccc3)CC2)cc1	.	.	.	.	/	/
CN1CCN(c2nc3ccc([N+](=O)[O-])cc3s2)CC1	.	.	.	.	/	/
SMILES	GPR151 activ	FBW7 act	MITF primary	TEAD-YAP block	GPR151 confirm	GPR119 counter
COc1ccc(Cc2nccc3cc(OC)c(OC)cc23)cc1OC	5.8!	.	.	.	.	.
CCOc1ccc(-n2c(/C=C/c3ccc(OC)cc3)nc3ccccc3c2=O)cc1	.	.	.	.	/	/
CS(=O)(=O)c1ccc(N2CCNCC2)c(F)c1	4.9	.	.	.	.	.
CCOc1ccccc1NC(=O)N1CCC2(CC1)OCCO2	13	.	.	.	.	.
CCOC(=O)C1=C(C)OC(N)=C(C(=O)OCC)C12C(=O)N(CC(N)=O)c1ccccc12 (stereo not given)	9.6	.	.	.	.	.
O=c1cccc2n1CC1CC2CN(Cc2ccccc2[N+](=O)[O-])C1 (stereo not given)	.	.	.	.	/	/
Cc1[nH]c2c(Cl)ccc(Cl)c2c1CCN	6.8	.	.	.	.	.
CC(=O)C(C)Oc1cc(C)cc2oc(=O)c3c(c12)CCCC3 (stereo not given)	22	.	.	.	.	.
Cc1ccc2c(c1)CNc1ccccc1O2	5.2	.	.	.	.	.
CCn1c(O)c(C=NCCc2c[nH]c3ccccc23)c(=O)[nH]c1=O	5.4	.	.	.	.	.
CC(C)CN1CCN(Cc2ccc(F)cc2)C(CCO)C1 (stereo not given)	.	.	.	.	/	/
CCOC(=O)CCCn1c(C(=O)OCC)c(C=O)c2ccccc21	6.3	.	.	.	.	.
CC(C)N1CCN(Cc2ccc(Br)cc2)CC1	.	.	.	.	/	/
CCOC(=O)c1c(CN2CCCCC2)n(Cc2ccccc2)c2cc(Br)c(O)cc12	5.0	.	.	.	.	.
Cn1c(=O)oc2cc(S(=O)(=O)N3CC4CC(C3)c3cccc(=O)n3C4)ccc21 (stereo not given)	.	.	.	.	/	/
CCn1c(/C=C/C=C2\N(C)c3ccccc3C2(C)C)[n+](Cc2ccccc2)c2ccccc21	8.7	.	.	92	.	.
COc1ccc(OC)c(N2Cc3ccccc3C2=N)c1	5.9	.	.	.	.	.
O=C(O)c1c2c(nc3ccccc13)CCNC2	6.9	.	.	.	.	.
COc1cc(OC)c(OC)cc1CNCCc1ccc(Cl)cc1	.	.	.	.	/	/
C[C@]12CC[C@H](O)C[C@H]1CC[C@@H]1[C@@H]2C[C@@H](O)[C@]2(C)[C@@H](C3=CC(=O)OC3)CC[C@]12O	5.7!	.	.	98	.	109
CCOc1cc(CN2CCN(c3ccccc3F)CC2)ccc1O	.	.	.	.	/	/
Cc1nc(C)n(-c2ccc(Nc3cc(-c4cn[nH]c4)ccn3)cc2)n1 (tested in a mixture with another compound)	.	.	.	.	/	/
CCCCC/C=C\C=C\C(CCCCCCCC(=O)O[C@H]1CC[C@@]2(C)C(=CCC3C4CCC(C(C)CCCC(C)C)[C@@]4(C)CCC32)C1)OO (stereo not given in full) (tested in a mixture with another compound)	.	/	.	/	/	/
CC[n+]1c(/C=C/C=C2\N(C)c3ccccc3C2(C)C)n(-c2ccccc2)c2ccc(C)cc21	11	.	.	91	.	39
C=CCc1cc(OC)c2c(c1OC)OCO2	11	.	.	.	.	.
O=[N+]([O-])c1ccc([As](=O)(O)O)cc1	.	.	.	.	/	/
CC[C@@H]1C(=O)OC[C@@H]1Cc1cncn1C	9.6!	.	.	.	.	.
CC1CCN(c2nc3ccccc3c(=O)n2-c2ccccc2)CC1	.	.	.	.	/	/
CN1/C(=C/C=C2C(=O)NC(=S)NC2=O)C(C)(C)c2ccccc21	.	.	.	.	/	/
CC1(C)C(c2ccccc2)=[N+]([O-])C(c2cccnc2)N1O (stereo not given)	6.2	.	.	.	.	.
